Bioassay records as filed in PubChem BioAssay.
Compounds with a hit are over-represented: about 3.2% of the library has one in this group of screens.
USP1 inh: USP1/UAF1 (human) deubiquitinase inhibition; recombinant USP1/UAF1, Ub-Rhodamine cleavage fluorescence; Potency, µM (doses to about 57.1 µM), for the others: at the highest dose activity change, negative = inhibition, actives largely listed as inhibitors; actives 0.23% (n = 390,000); note: potency is the fitted concentration of half-maximal effect; % is set by controls: 0 for no effect and ±100 for the full control effect; nearly all actives have a fitted effect of over 60% in size
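In this screen, compounds sit with the deubiquitinase complex (1nM) for 15 min at room temperature before Ub-Rho is added at 150nM final. Fluorescence rise is then followed for 6 reads every 60 seconds.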
GALK inh: inhibitors of human galactokinase; Purified GALK, Kinase-Glo residual ATP luminescence; Potency, µM (highest dose often 57.5 µM), without a hit: top-dose activity change, negative = inhibition, hits mostly inhibitors; actives 0.007% (n = 270,000); AID 1868; note: potency is the fitted concentration of half-maximal effect; % is set by controls: 0 for no effect and ±100 for the full control effect
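5 nM enzyme, 35 uM ATP, 100 uM galactose, 20 mM HEPES pH8.0, 5 mM MgCl2; 1 h RT; residual ATP by Kinase-Glo Plus luminescence, qHTS format.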
USP2a inh: USP2a (human) protease inhibition | USP2 core, Ub-CHOP2 coupled fluorogenic reporter, 485/531 | Potency, µM (doses to about 38.3 µM), without a hit: at the highest dose activity change, negative = inhibition, actives largely listed as inhibitors | actives 0.01% (n = 330,000);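 note: potency is the fitted concentration of half-maximal effect; plate controls were DMSO wells for no effect and full inhibition by NEM control for full effect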
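Deubiquitinase activity read as fluorescence (485/531 nm) after Ub-CHOP2 cleavage activates the enterokinase reporter on its substrate; USP2 core 10nM, Ub-CHOP2 and substrate 25nM each, 30min compound preincubation then 60min RT; data normalized to NEM, curves fitted.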
PLK1 PBD inh: PLK1 (human) polo-box domain binding inhibition; P53350; actives 2.8% (n = 360,000); Potency, µM, inactives show max response, negative = inhibition, usual class: inhibitors; Plk1 PBD binding of FITC phosphopeptide, fluorescence polarization; note: potency is the fitted concentration of half-maximal effect; series mostly up to about 57 µM; % is set by controls: 0 for no effect and ±100 for the full control effect; nearly all actives have a fitted effect of over 65% in size
Coupling enz: counter-screen for Giardia aldolase inhibitors: coupling enzyme system. coupling enzyme system counterscreen, AmpLite Red fluorescence. actives 0.67% (n = 290,000). activity change, negative = inhibition, % at 58.2 µM, hits read low. AID 2472; in the data active = activity change below about -30%; note: % is set by controls: 0 for no effect and ±100 for the full control effect
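First, compound is pin-transferred into glyceraldehyde-3-phosphate coupling-enzyme reagent at 57.5 uM final and held 10 min at RT. Next, substrate, coupling system and AmpLite Red are added. After 20 min RT, fluorescence (525/598 nm) is read.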
VDR inhibitor: blocks the human vitamin D receptor; VDR-SRC2-3 peptide fluorescence polarization, 2 h; Potency, µM, for the others: max response, negative = inhibition, hits mostly inhibitors; P11473; actives 0.93% (n = 400,000); note: potency is the fitted concentration of half-maximal effect; % is set by controls: 0 for no effect and ±100 for the full control effect
Target sequence (P11473 whole entry, looked up): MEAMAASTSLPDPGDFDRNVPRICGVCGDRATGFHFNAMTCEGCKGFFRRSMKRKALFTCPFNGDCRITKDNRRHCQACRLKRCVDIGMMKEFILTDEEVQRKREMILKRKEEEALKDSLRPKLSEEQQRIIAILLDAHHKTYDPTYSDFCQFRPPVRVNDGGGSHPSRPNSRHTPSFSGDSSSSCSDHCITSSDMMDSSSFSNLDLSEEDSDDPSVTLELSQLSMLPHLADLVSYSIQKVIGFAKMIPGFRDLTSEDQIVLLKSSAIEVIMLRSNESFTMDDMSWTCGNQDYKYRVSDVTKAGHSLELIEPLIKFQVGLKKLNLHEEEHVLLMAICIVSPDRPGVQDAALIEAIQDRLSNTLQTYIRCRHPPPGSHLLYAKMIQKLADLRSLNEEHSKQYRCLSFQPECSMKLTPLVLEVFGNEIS
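VDR–SRC2-3 interaction, FP format. Cmpds 23 nl via pintool, brief spin, 2 h ambient incubation.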
USP1-UAF1 confirm: USP1-UAF1 deubiquitinase inhibition validated; shares compounds with VDR inhibitor; Ub-Rhodamine cleavage, fluorescence kinetic read; Potency, µM (highest dose often 56.8 µM), inactives show at the top dose activity change, negative = inhibition, most hits filed as inhibitors; actives 50% (n = 50); AID 540327
VDR confirm: confirmation of human vitamin D receptor inhibitors; shares compounds with VDR inhibitor; VDR-coactivator inhibition assay, qHTS confirmation; Potency, µM, usual class: inhibitors; actives 89% (n = 840); note: potency is the fitted concentration of half-maximal effect
VDR FP: blocks human VDR-coactivator binding in fluorescein assay | actives 48% (n = 840) | Potency, µM (titrated, usually from 57.1 µM), without a hit: top-dose activity change, negative = inhibition, hits mostly inhibitors | VDR-coactivator binding, fluorescein fluorescence polarization | shares compounds with VDR inhibitor; note: potency is the fitted concentration of half-maximal effect
VDR bla reporter: inhibits human VDR in beta-lactamase reporter cells; AID 602202; VDR beta-lactamase reporter cells, FRET ratio; cells co-treated with VDR agonist LG190178; shares compounds with VDR inhibitor; Potency, µM (titrated, usually from 46.1 µM), without a hit: at the top dose activity change, negative = inhibition, actives largely listed as inhibitors; actives 23% (n = 840); note: potency is the fitted concentration of half-maximal effect; % is set by controls: 0 for no effect and ±100 for the full control effect
VDR viability: counter-screen for vitamin D receptor inhibitors: cytotoxicity; cytotoxicity counter-screen, cell viability, qHTS; shares compounds with VDR inhibitor; Potency, µM (highest dose often 48.3 µM), without a hit: top-dose activity change, negative = cytotoxicity, most hits filed as cytotoxic; actives 18% (n = 840);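 note: potency is the fitted concentration of half-maximal effect; plate controls were DMSO for no effect and high-concentration cycloheximide for full effect; nearly all actives have a fitted effect of over 75% in size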
Active calls of the source: *; ? = inconclusive; . = no result given. Unless noted, calls come from the whole dose curve; as a rule, active = well fitted curve in the direction sought with a large enough effect; inconclusive = small, poorly fitted or top-dose-only effect, or another doubt; inactive = no such curve, though single readings can be large; an effect the other way counts as inactive or inconclusive.

SMILES	USP1 inh	GALK inh	USP2a inh	PLK1 PBD inh	Coupling enz	VDR inhibitor	VDR confirm	VDR FP	VDR bla reporter	VDR viability	others
O=C(Cn1cc(COc2ccc(Br)cc2)nn1)c1ccc(O)cc1	-20%	.	.	0%	.	10%	.	.	.	.
O=C1c2ccccc2CC[C@H]1CNCCc1ccc(O)cc1	.	.	.	.	1	3.5µM*	?	?	-5%	17%
Nc1nc2c(s1)CCc1c-2cnn1-c1ccccc1	?	-4%	-4%	2.7µM*	3	20µM*	4.5*	4µM*	?	?
CCOc1cc(C2C3=C(CCCC3=O)OC3=C2C(=O)CCC3)cc([N+](=O)[O-])c1O	-16%	1%	-1%	-29%	-1	-8%	.	.	.	.
COc1ccc(CCNc2oc(-c3cccc4ccccc34)nc2P(=O)(OC)OC)cc1OC	?	0%	3%	-2%	1	4%	.	.	.	.
Cc1cc(Br)cc2c1N(Cc1ccccc1OC(C)C)C(=O)C2=O	-29%	.	.	.	.	13µM*	4*	3.5µM*	23µM*	?
COc1ccc2c(c1OC)C(Cc1ccccc1)N1CCc3cc4c(cc3C1=C2)OCO4 (stereo unspecified)	.	.	.	.	-33*	32µM*	.	.	.	.	USP1-UAF1 confirm=42µM*
S=c1[nH]nc(CCc2ccccc2)n1-c1ccc(Cl)cc1	-14%	-1%	3%	?	8	-13%	.	.	.	.
O=C(Nc1cccc(F)c1)C1CC(=O)N(c2ccc(Cl)cc2)C1 (stereo unspecified)	-20%	1%	0%	?	1	9%	.	.	.	.
Cc1cccc2cc(CN(Cc3ccc(F)cc3)C(=O)C(F)(F)F)c3nnnn3c12	-13%	0%	0%	-16%	-1	20%	.	.	.	.
CCc1ccc2[nH]c(=O)c(CN(Cc3cccs3)Cc3nnnn3Cc3ccccc3)cc2c1	.	.	.	.	.	-10%	.	.	.	.
O=C1NN(c2ccccc2)C(=O)/C1=C/c1ccc(Sc2ccc(Cl)cc2)o1	4%	-26%	11%	3µM*	-1	79µM*	?	?	-5%	.
CCS(=O)(=O)c1ncc(Cl)c(C(=O)Nc2ccc(S(=O)(=O)N3CCCC(C)C3)cc2)n1 (stereo unspecified)	-16%	1%	0%	?	-3	?	5*	2.8µM*	10µM*	9.5µM*
O=C(Nc1ccc(OC(F)F)cc1)c1nc(S(=O)(=O)Cc2ccccc2F)ncc1Cl	.	.	.	.	.	.	6.3*	4µM*	16µM*	17µM*
O=C(CC1S/C(=N/N=C/c2ccco2)NC1=O)Nc1ccccc1 (stereo unspecified)	3%	-2%	0%	-9%	2	-2%	.	.	.	.
O=C1Nc2ccccc2/C1=C/C(=O)c1cccs1	-22%	-2%	1%	17µM*	-4	?	11*	10µM*	?	18%
C/C(=N\NC(N)=O)C1CC(CC(C)C)C(=O)O1 (stereo unspecified)	-6%	9%	2%	-4%	2	-9%	.	.	.	.
Cc1ccc(NC(=O)CN2C(=O)N/C(=C/c3cc(C)n(-c4cccc(C(=O)O)c4)c3C)C2=O)cc1	-6%	-21%	-1%	?	3	-15%	.	.	.	.
Cc1cc2cc(C(c3nnnn3Cc3ccco3)N3CCCCC3)c(=O)[nH]c2cc1C (stereo unspecified)	-10%	-1%	-2%	-21%	0	0%	.	.	.	.
CCc1ccc(CN2CCC(n3nccc3NC(=O)c3ccccc3OC)CC2)o1	-17%	.	.	2%	.	.	.	.	.	.
O=C(O)c1cc(/C=C/C(=O)c2cc(F)ccc2O)c2c(c1)COCO2	-16%	.	-2%	?	1	25µM*	6.7*	?	27%	?
O=C(O)c1c2ccccc2cc2ccccc12	.	.	.	.	4	-11%	.	.	.	.
CCCOc1ccc(-c2csc(N)n2)cc1[N+](=O)[O-]	-8%	0%	2%	-6%	-4	-11%	.	.	.	.
O=[N+]([O-])c1cccc(/C=C2\CCC(/C=N/Nc3ccc4ccccc4n3)=C2N2CCOCC2)c1	-10%	1%	5%	-1%	3	-1%	.	.	.	.
Cc1nc2c(=O)[nH]c(=S)n(C)c2nc1C	-2%	.	5%	3µM*	-4	50µM*	15*	?	-6%	?
SMILES	USP1 inh	GALK inh	USP2a inh	PLK1 PBD inh	Coupling enz	VDR inhibitor	VDR confirm	VDR FP	VDR bla reporter	VDR viability	others
[O-]/[N+](=C/c1ccc(F)cc1)c1ccc(Cl)cc1	-9%	-2%	-1%	?	0	32µM*	24*	?	-13%	6%
CCn1nc(C)cc1-c1nnc(Sc2ncc([N+](=O)[O-])s2)n1C	-12%	-3%	1%	?	-2	7.9µM*	4.7*	3.5µM*	3.7µM*	?
COc1ccc(NC(=O)CSc2n[nH]c(N)n2)cc1OC	-6%	4%	3%	-4%	-4	0%	.	.	.	.
Cc1cccc(/C=C/C(=O)c2ccc([N+](=O)[O-])o2)c1	?	.	0%	?	.	8.9µM*	1.1*	1.3µM*	5.2µM*	?
Cc1ccc(C(=O)N2C(=S)C(c3ccc(F)cc3)=NC23CCN(C)CC3)cc1	?	-3%	-1%	24µM*	0	?	18*	22µM*	26µM*	?
COCc1nnc(NC(=O)CSc2ccccc2)s1	-18%	-2%	-1%	-12%	-1	-4%	.	.	.	.
O=C(O)CCCN1C(=O)/C(=C\c2ccco2)SC1=S	-12%	9%	2%	-21%	-9	-9%	.	.	.	.
CC(C)(C)C1C/C(=C/c2ccccn2)C(=O)/C(=C/c2ccccn2)C1 (stereo unspecified)	-30%	1%	-1%	?	0	?	2.5*	2µM*	1µM*	12µM*
